Source: PubChem BioAssay (NCATS)
Inconclusive results are not listed. The source made the active and inactive calls. Unless noted, the call rests on the fitted dose curve; in most records, active means well fitted curve in either direction with a large enough effect (not every such curve was filed as active); inconclusive means small, poorly fitted or top-dose-only effect, or another doubt; inactive means flat fitted curve, though single readings scatter.

Key:
[1] = target: Lysosomal acid glucosylceramidase (Homo sapiens) (UniProt P04062); test: Glucocerebrosidase-p2 (AID 348; in the data active means potency below about 10 µM; further: potency means the concentration at half of the fitted maximal effect); settings: purified GBA, blue fluorogenic substrate, 40 min
Procedure, shortened: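 Normal human glucocerebrosidase (0.2 nM) with blue fluorogenic substrate (80 uM final) in citrate/phosphate pH 5.9 with 10mM sodium taurocholate, 0.01% tween-20; 40 min RT, NaOH/glycine stop; fluorescence Ex 365/Em 440; AC50 from a titration from 0.6 nM upwards.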

[2] = AP1 Signaling Pathway (AID 357); settings: ME-180 AP-1-bla reporter, EGF-induced, beta-lactamase ratio, 5 h; at 7.69 µM (top of the series) unless noted;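 further: ME-180 reporter cells stimulated with EGF at its EC50 level; on the % scale 0 is the no-effect control and ±100 the full control effect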
Procedure, shortened: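 First, ME-180 AP-1-bla cells were cultured overnight at 37 °C in low-serum Opti-MEM. Next, titrated compounds with EC50 EGF were incubated 5 hours. Finally, CCF4 was added for 2.5 hours and the 460/530 nm ratio recorded.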

[3] = NFAT Signaling Pathway (AID 444); settings: Jurkat NFAT-bla M1, carbachol, beta-lactamase ratio, 5 h; at 7.69 µM (top of the series) unless noted;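 further: carbachol stimulus at about its EC50 of 1 µM final; on the % scale 0 is the no-effect control and ±100 the full control effect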
Procedure, shortened: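 Jurkat cells with NFAT-driven β-lactamase reporter and co-expressed M1 receptor, stimulated with carbachol (final 1 uM, ~EC50), compound titration, 5 h at 37 °C. CCF4 loaded 1 h at RT; 460/530 nm ratio gave %activity and AC50.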

[4] = Stat Signaling Pathway (AID 446); settings: ME-180 (cervical carcinoma) SIE beta-lactamase reporter, IL-6 stimulated, 5 h; at 7.69 µM (top of the series) unless noted;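 further: ME-180 cervical cancer cells given 40 pM IL-6 alongside compound; SIE-controlled beta-lactamase reporter measured as 460/530 nm FRET emission ratio; on the % scale 0 is the no-effect control and ±100 the full control effect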
Procedure, shortened: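 FRET read-out (405 nm excitation, 460/530 nm emission) of a beta-lactamase reporter under a STAT-inducible element in ME-180 cervical carcinoma cells. Cells with compound receive 40 pM IL-6 for 5 h. Values are normalised to AC90 stimulation and AC90 JAK-inhibitor controls.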

[5] = target: Glucocorticoid receptor (Homo sapiens) (UniProt P04150); test: GR-GFP Redistribution (AID 450;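 active means compounds whose dose series gives a full or clear partial fitted curve of increased nuclear translocation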; further: potency means the concentration at half of the fitted maximal effect); settings: U2OS GR-GFP nuclear translocation, laser cytometry, 2 h
[6] = target: Glucocorticoid receptor (Homo sapiens) (UniProt P04150); test: GR-EFC Redistribution (AID 451; calls by dose curve; further: potency means the concentration at half of the fitted maximal effect); settings: CHO-K1 GR-EFC translocation, beta-gal luminescence, 2 h
Procedure, shortened: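 CHO-K1 cells expressing nuclear EA and GR-ED fragments of b-gal; compounds titrated up to 46 uM final, 2 h at 37 C. GR nuclear translocation read as complemented b-gal luminescence after 1 h RT detection.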

[7] = target: Mitogen-activated protein kinase 10 (Mus musculus) (UniProt Q61831); test: JNK3 AlphaScreen Assay (AID 530); settings: JNK3 lysate, c-Jun phosphorylation; series mostly up to 11.4 µM;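 further: kinase came from lysate of stimulated human HepG2 cells; signal reports phosphorylation of biotinylated GST-cJun 1-79 at Ser73 with 10 µM ATP; on the % scale 0 is the no-effect control and ±100 the full control effect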
Procedure, shortened: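 HepG2 lysate (IL-1b/TNFa pre-activated) + biotin-GST-cJun 1-79 + anti-pSer73 cJun; cpd titration, 15 min RT; ATP 10 uM start; Tris pH 7.6, MgCl2, DTT, vanadate; beads in EDTA buffer; AlphaScreen.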

[8] = target: 3',5'-cyclic-AMP phosphodiesterase 4B (Homo sapiens) (UniProt Q07343); test: qHTS Assay for Inhibitors of PDE-IV (AID 607; active means well fitted activation curve with a large enough effect in the main read-out, with a control signal flat, not every such curve was filed as active; further: % of control where 0% means no effect); settings: HEK293 ACTOne CNG channel cells, membrane potential fluorescence; series mostly up to 22.9 µM
Procedure, shortened: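 Cell-based read-out of cAMP via a modified cyclic nucleotide-gated channel and membrane potential dye (535/590 nm) in HEK293 cells expressing PDE4 endogenously. Compounds tested up to 22.9 uM final; 100 uM RO 20-1724 reference.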

Chain of Lysosomal acid glucosylceramidase (Homo sapiens) (P04062 whole entry, looked up): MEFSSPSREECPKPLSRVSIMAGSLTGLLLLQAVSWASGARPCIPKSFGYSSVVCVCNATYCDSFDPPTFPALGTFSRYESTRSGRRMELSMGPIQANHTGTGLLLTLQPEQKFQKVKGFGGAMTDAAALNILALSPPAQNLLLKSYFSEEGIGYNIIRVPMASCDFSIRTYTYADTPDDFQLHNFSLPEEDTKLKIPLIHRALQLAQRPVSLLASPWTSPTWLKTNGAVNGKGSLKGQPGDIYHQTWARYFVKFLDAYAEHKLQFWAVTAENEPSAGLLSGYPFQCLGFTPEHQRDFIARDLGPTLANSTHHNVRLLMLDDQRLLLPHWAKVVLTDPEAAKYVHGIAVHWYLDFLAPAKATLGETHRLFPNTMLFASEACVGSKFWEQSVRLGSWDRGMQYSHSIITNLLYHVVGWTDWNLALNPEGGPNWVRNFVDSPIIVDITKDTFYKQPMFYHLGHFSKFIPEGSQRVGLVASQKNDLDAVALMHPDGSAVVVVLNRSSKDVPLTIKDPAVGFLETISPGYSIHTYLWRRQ
Chain of 3',5'-cyclic-AMP phosphodiesterase 4B (Homo sapiens) (Q07343 whole entry, looked up): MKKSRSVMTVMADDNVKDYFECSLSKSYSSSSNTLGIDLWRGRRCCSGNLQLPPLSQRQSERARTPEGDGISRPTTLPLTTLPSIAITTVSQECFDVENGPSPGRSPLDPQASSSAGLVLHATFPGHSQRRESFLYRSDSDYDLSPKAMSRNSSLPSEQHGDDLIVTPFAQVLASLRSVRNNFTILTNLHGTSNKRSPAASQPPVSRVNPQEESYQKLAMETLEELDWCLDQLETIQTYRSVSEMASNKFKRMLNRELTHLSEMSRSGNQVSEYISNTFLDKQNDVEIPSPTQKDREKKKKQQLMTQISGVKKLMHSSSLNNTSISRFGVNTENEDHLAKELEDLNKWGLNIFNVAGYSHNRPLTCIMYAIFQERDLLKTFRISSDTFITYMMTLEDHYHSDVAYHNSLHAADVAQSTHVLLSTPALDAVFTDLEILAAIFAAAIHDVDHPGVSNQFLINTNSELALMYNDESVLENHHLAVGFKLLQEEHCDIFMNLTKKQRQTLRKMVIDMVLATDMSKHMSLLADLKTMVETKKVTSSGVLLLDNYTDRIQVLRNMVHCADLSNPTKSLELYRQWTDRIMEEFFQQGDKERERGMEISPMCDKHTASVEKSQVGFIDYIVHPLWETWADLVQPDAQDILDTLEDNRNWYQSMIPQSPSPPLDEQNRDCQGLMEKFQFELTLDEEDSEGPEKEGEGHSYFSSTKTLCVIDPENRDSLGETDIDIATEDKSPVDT
Chain of Glucocorticoid receptor (Homo sapiens) (P04150 whole entry, looked up, the tested form may be a part): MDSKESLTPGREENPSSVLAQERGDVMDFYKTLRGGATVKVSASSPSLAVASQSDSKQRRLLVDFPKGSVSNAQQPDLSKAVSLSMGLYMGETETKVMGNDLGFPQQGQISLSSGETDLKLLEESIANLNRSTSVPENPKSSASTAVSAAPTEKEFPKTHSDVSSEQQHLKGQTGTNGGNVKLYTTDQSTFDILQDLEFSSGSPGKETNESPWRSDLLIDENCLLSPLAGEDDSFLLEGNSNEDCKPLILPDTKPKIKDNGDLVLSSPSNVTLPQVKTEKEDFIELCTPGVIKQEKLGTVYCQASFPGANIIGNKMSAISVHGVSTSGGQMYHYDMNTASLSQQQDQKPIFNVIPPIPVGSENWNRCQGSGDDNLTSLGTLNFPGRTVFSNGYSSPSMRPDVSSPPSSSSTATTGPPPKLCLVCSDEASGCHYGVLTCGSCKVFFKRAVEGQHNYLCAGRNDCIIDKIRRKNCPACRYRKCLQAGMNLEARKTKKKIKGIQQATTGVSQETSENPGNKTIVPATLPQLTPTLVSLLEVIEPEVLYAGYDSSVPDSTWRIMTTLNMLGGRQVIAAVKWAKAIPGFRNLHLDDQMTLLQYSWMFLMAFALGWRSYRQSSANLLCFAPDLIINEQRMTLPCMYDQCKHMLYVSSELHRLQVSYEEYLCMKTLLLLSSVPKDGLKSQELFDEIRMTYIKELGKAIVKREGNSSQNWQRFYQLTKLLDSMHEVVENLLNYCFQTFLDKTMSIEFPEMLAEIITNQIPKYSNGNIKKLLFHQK

O=S(=O)(c1ccccc1)N1CCN(S(=O)(=O)c2ccccc2)c2ccccc21
inactive: Potency [1] > 11.4 µM | activity change, negative = inhibition [2] -16.4% | activity change, negative = inhibition [3] -13.6% | activity, negative = inhibition [4] -7.57% | Potency [5] > 46 µM | Potency [6] > 9.22 µM | Potency [7] | Potency [8]

O=C1CSC(=S)N1/N=C\c1ccc(Cl)c([N+](=O)[O-])c1
inactive: Potency [1] > 11.4 µM | activity change, negative = inhibition [2] 1.11% | activity change, negative = inhibition [3] 6.49% | activity, negative = inhibition [4] 1.79% | Potency [5] > 46 µM | Potency [6] > 9.22 µM | Potency [7] | Potency [8]

Nc1nc(SCC(=O)c2ccc(Br)cc2)c2[nH]cnc2n1
inactive: Potency [1] > 11.4 µM | activity change, negative = inhibition [2] -11.1% | activity change, negative = inhibition [3] 23.5% | activity, negative = inhibition [4] 1.94% | Potency [5] > 46 µM | Potency [6] > 9.22 µM | Potency [7] | Potency [8]

NC1=N[C@H](c2ccc(Cl)cc2)N(c2ccc(S(N)(=O)=O)cc2)C(N)=N1
inactive: Potency [1] > 11.4 µM | activity change, negative = inhibition [2] -2.15% | activity change, negative = inhibition [3] -10.1% | activity, negative = inhibition [4] -0.371% | Potency [5] > 46 µM | Potency [6] > 9.22 µM | Potency [7] | Potency [8]

O=C(O)CCSCc1ccc(I)cc1
inactive: Potency [1] > 11.4 µM | activity change, negative = inhibition [2] 2.76% | activity change, negative = inhibition [3] 1.51% | activity, negative = inhibition [4] 4.16% | Potency [5] > 46 µM | Potency [6] > 9.22 µM | Potency [7] | Potency [8]

O=C(NC1(C(=O)O)CCCC1)c1ccccc1
inactive: Potency [1] > 11.4 µM | activity change, negative = inhibition [2] -4.54% | activity change, negative = inhibition [3] 12% | activity, negative = inhibition [4] 6.79% | Potency [5] > 46 µM | Potency [6] > 9.22 µM | Potency [7] | Potency [8]

O=C(O)c1cncc(C(=O)O)c1
inactive: Potency [1] > 11.4 µM | activity change, negative = inhibition [2] 1.97% | activity change, negative = inhibition [3] 3.72% | activity, negative = inhibition [4] 6.17% | Potency [5] > 46 µM | Potency [6] > 9.22 µM | Potency [7] | Potency [8]

CC(=O)CSCc1ccccn1
inactive: Potency [1] > 11.4 µM | activity change, negative = inhibition [2] 4.51% | activity change, negative = inhibition [3] -1.92% | activity, negative = inhibition [4] -2.34% | Potency [5] > 46 µM | Potency [6] > 9.22 µM | Potency [7] | Potency [8]

Cc1nc([N+](=O)[O-])cn1-c1nc2ccccn2c1[N+](=O)[O-]
inactive: Potency [1] > 11.4 µM | activity change, negative = inhibition [2] 2.55% | activity change, negative = inhibition [3] -3.74% | activity, negative = inhibition [4] 4.02% | Potency [5] > 46 µM | Potency [6] > 9.22 µM | Potency [7] | Potency [8]

CC(=O)Nc1nc2ncc(C=O)nc2c(=O)[nH]1
inactive: Potency [1] > 11.4 µM | activity change, negative = inhibition [2] -2.43% | activity change, negative = inhibition [3] 17.3% | activity, negative = inhibition [4] 5.76% | Potency [5] > 46 µM | Potency [6] > 9.22 µM | Potency [7] | Potency [8]

O=C(O)c1ccncc1.O=C(O)c1ccncc1.[NH2-].[NH2-].[Pt]
inactive: Potency [1] > 11.4 µM | activity change, negative = inhibition [2] -4.3% | activity change, negative = inhibition [3] 8.19% | activity, negative = inhibition [4] 2.8% | Potency [5] > 46 µM | Potency [6] > 9.22 µM | Potency [7] | Potency [8]

N[C@@]1(C(=O)O)CCC[C@@H]1C(=O)O
inactive: Potency [1] > 11.4 µM | activity change, negative = inhibition [2] 6.92% | activity change, negative = inhibition [3] 10.2% | activity, negative = inhibition [4] 9.09% | Potency [5] > 46 µM | Potency [6] > 9.22 µM | Potency [7] | Potency [8]

Cc1cc2c(=O)[nH]c(N)nc2nc1C
inactive: Potency [1] > 11.4 µM | activity change, negative = inhibition [2] 1.82% | activity change, negative = inhibition [3] 7.25% | activity, negative = inhibition [4] 9.62% | Potency [5] > 46 µM | Potency [6] > 9.22 µM | Potency [7] | Potency [8]

O=C1c2ccccc2C(=O)c2c(Nc3ccc4c5c(cccc35)C(=O)c3ccccc3-4)cccc21
inactive: Potency [1] > 11.4 µM | activity change, negative = inhibition [2] -3.08% | activity change, negative = inhibition [3] 6.45% | activity, negative = inhibition [4] 0.0671% | Potency [5] > 46 µM | Potency [6] > 9.22 µM | Potency [7] | Potency [8]

C[N+]1(C)CCO[C@](O)(c2ccccc2)C1
inactive: Potency [1] > 11.4 µM | activity change, negative = inhibition [2] 7.17% | activity change, negative = inhibition [3] -3.28% | activity, negative = inhibition [4] 6.89% | Potency [5] > 46 µM | Potency [6] > 9.22 µM | Potency [7] | Potency [8]

N#C[C@H](C(=O)O)C(c1c(Cl)cccc1Cl)[C@H](C#N)C(=O)O
inactive: Potency [1] > 11.4 µM | activity change, negative = inhibition [2] 1.46% | activity change, negative = inhibition [3] 5.02% | activity, negative = inhibition [4] 5.11% | Potency [5] > 46 µM | Potency [6] > 9.22 µM | Potency [7] | Potency [8]
